Source: PubChem BioAssay AID1963321 (National Center for Advancing Translational Sciences (NCATS), 2024)
Results filed as inconclusive are left out. The source made the active and inactive calls. The call rests on the fitted dose curve.

What follows are compounds tested against cAMP-dependent protein kinase catalytic subunit alpha (Homo sapiens) (UniProt P17612) (assay: Protein Kinase A (PKA-HiBiT) enzymatic inhibition screen - Functional assay). Details: luminescence; series mostly up to 57.5 µM.
Description: National Center for Advancing Translational Sciences (NCATS),
National Institute of Health (NIH), Maryland
Discovery and optimization of novel protein-binding ligands underlies many of the methods and applications of biology, drug discovery, clinical diagnostics, and environmental toxicology. Assays for detecting the interaction of, for example, a molecule with a macromolecular target also referred to here as the target of interest (TOI) is dependent on a compatible output technology. Depending on the nature and knowledge surrounding the TOI, whether a receptor, enzyme, regulatory subunit or scaffold, or a sequence-defined nucleic acid folded into a complex tertiary structure, assay strategies can vary widely.
Here we exploit ligand-biased changes in the structural dynamics of the target protein to control reporter alpha complementation allowing a non-competitive, non-functional, non-separation measure of ligand-target interaction.
Using a chemical library of >1,200 compounds enriched for scaffolds known to be associated with the inhibition of firefly luciferase (FLuc) activity (PubChem AIDs 2309) we first illustrate and compare the Structural Dynamics Response (SDR) assay vs. the standard functional FLuc enzyme assay (2). Secondly, we show the specificity and sensitivity of the SDR for the Abelson tyrosine kinase (ABL1) compared to the serine/threonine protein kinase A, using an enriched chemical library of 128 compounds selected, in part, for activity annotated with ABL1 kinase activity using the Pharos database (3).
(1) A. S. Dixon et al., NanoLuc Complementation Reporter Optimized for Accurate Measurement of Protein Interactions in Cells. ACS Chem Biol 11, 400-408 (2016).
Chemistry & Biology, 19, 1060 - 1072 (2012).
(3) K. J. Kelleher et al., Pharos 2023: an integrated resource for the understudied human proteome. Nucleic Acids Res 51, D1405-D1416 (2023).
PROTOCOL TABLE (as described by Inglese J, Shamu CE and Guy RK. 2007)
SEQUENCE No. (e.g., 1, 2, 3, etc.); […] (e.g., C. elegans, Compounds, Incubation, Read, etc.); VALUE and DESCRIPTION.
1. Reagent. Dispense 4 uL PKA-N-HiBiT enzyme per well at a final enzyme concentration of 10 nM in buffer with 87.5 uM ATP (functional assay) into columns 2-48 of four replicate Greiner 1536-well white,solid bottom high base, medium plates per assay. Dispense respective buffer without enzyme at 4 uL/well in column 1 of assay plates using BioRaptr 2.
2. Compounds. Library compounds added at 23 nL/well by pin transfer. DMSO neutral control and H-89 positive control added at 25 nL/well, transfer by Mosquito dispenser.
3. Incubation. Incubate enzyme and compounds at room temperature for 30 min, protect from light.
4. Reagent. (Functional assay) Transfer 25 nL of kemptide peptide substrate to each well of four replicate kinase assay plates with Mosquito dispenser.
5. Incubation. (Functional assay) Kinase Enzyme incubated with peptide substrate for 3 h at room temperature, protected from light.
6. Reagent. (Functional assay) Add 4 uL/well of Kinase-Glo Plus reagent (Promega) to kinase activity assay plates.
7. Detector. (Functional assay) Luminescence measured using CCD-based camera (ViewLux) with settings as follows: Exposure, 1 sec; Gain, High; Speed, Slow; Binning, 2X.
Inglese J, Shamu CE and Guy RK, Reporting data from high throughput screening of small molecule libraries, Nature Chemical Biology, 2007, 3(8): 438-441. doi.org/10.1038/nchembio0807-438.

Potency, inactive:
Cn1sc(=O)n(Cc2ccccc2)c1=O, CC1(C)OCCn2c1nc1c(N3CCOCC3)nc(-c3cnc(N)nc3)nc12, CN1CCN(CCOc2cc(OC3CCOCC3)c3c(Nc4c(Cl)ccc5c4OCO5)ncnc3c2)CC1, CCN1CCN(Cc2ccc(NC(=O)c3ccc(C)c(NC(=O)c4cncc(-c5cccs5)c4)c3)cc2C(F)(F)F)CC1, COc1cc(N2CCC(N3CCN(C)CC3)CC2)ccc1Nc1ncc(Cl)c(Nc2ccccc2P(C)(C)=O)n1, S=C(NCc1ccc2c(c1)OCO2)N1CCN(c2ncnc3c2oc2ccccc23)CC1, O=c1c(O)c(-c2ccc(O)c(O)c2)oc2cc(O)cc(O)c12, O=C(NOCC(O)CO)c1cc(Br)c(F)c(F)c1Nc1ccc(I)cc1F (stereo not given), COc1ccc(CNC(=O)Nc2ncc([N+](=O)[O-])s2)cc1, Cc1cc(Nc2cc(N3CCN(C)CC3)nc(Sc3ccc(NC(=O)C4CC4)cc3)n2)n[nH]1, N#Cc1ccc2ncnc(NCCc3ccccc3)c2c1, Cc1ccc(NC(=O)N2CCN(c3nc(N)nc4sc(-c5cccnc5)nc34)CC2)cc1, NC1CCC(Nc2nc(Nc3ccc(C(=O)N4CCCCC4)cc3)c3ncn(-c4cccc(F)c4)c3n2)CC1 (stereo not given), COc1cc2c(cc1OC)-c1[nH]nc(Nc3cccc(F)c3)c1C2, O=C1C(c2c(O)[nH]c3ccccc23)=Nc2ccccc21, Cc1nc(NC(=O)N2CCC[C@H]2C(N)=O)sc1-c1ccnc(C(C)(C)C(F)(F)F)c1, CN1CCN(CCCNc2ncc(Cl)c(-c3cc4c(C(=O)NC5CC5)cccc4s3)n2)CC1, O=C1CCC(N2C(=O)c3ccccc3C2=O)C(=O)N1 (stereo not given), CCn1c(=O)c(-c2ccc(Cl)cc2Cl)cc2cnc(Nc3ccc(N4CCNCC4)c(F)c3)nc21, Cc1cccc(C)c1-n1c(=O)c2cnc(Nc3ccc(N4CCN(C)CC4)cc3)nc2n2c3ccccc3nc12, COc1cc2nccc(Oc3ccc(NC(=O)Nc4ccc(F)cc4F)c(F)c3)c2cc1OC, Cc1ccccc1-n1c([C@H](C)Nc2nc(N)nc3nc[nH]c23)nc2cccc(C)c2c1=O, CCN1/C(=C\C(C)=O)Sc2ccc(OC)cc21, CNS(=O)(=O)c1ccc2c(c1)/C(=C/c1[nH]c3c(c1CCCN1CCN(C)CC1)CCCC3)C(=O)N2, COc1cc(N2CCN(C)CC2)ccc1Nc1nc(N)c(C(=O)c2c(Cl)cccc2Cl)s1, COc1cc(N2CCC(O)CC2)ccc1Nc1nc(Nc2ccccc2S(=O)(=O)C(C)C)c2[nH]cnc2n1, COc1ccc(S(=O)(=O)N(C(C)=O)c2ccccc2/C=C/c2cc[n+]([O-])cc2)cc1, CCN1CCN(Cc2ccc(NC(=O)Nc3ccc(Oc4cc(NC)ncn4)cc3)cc2C(F)(F)F)CC1, Cc1cc(-c2cc(O)ccc2Cl)cc2nnc(Nc3ccc(OCCN4CCCC4)cc3)nc12, COc1ccccc1-c1c[nH]c2ncc(-c3cncc(C(=O)N(C)C)c3)cc12, Cc1ccc(-n2nc(C(C)(C)C)cc2NC(=O)NCc2cc(F)ccc2Oc2ccc3c(cnn3CCO)c2)cc1, CCCS(=O)(=O)Nc1ccc(F)c(C(=O)c2c[nH]c3ncc(Cl)cc23)c1F, CCCCCCCCCCCCc1ccc(S(=O)(=O)Nc2nncs2)cc1, C[C@@H]1CCNC(=O)c2cc3ccc(C(=O)Nc4nc5ccccc5n4CCCN(C)C)cc3n21, Cc1cc(F)ccc1-c1nc(NCCN=C(N)NC#N)nc2c1ccc(=O)n2-c1c(F)cccc1F, COc1cc2c(N3CCN(C(=O)Nc4ccc(OC(C)C)cc4)CC3)ncnc2cc1OCCCN1CCCCC1, Nc1nc(Nc2ccc(S(N)(=O)=O)cc2)n(C(=S)Nc2c(F)cccc2F)n1, CC[C@@](C)(Nc1ccnc(-c2c[nH]c3ncccc23)n1)C(=O)NCC(F)(F)F, COc1cc2ncnc(Oc3cccc(NC(=O)Nc4cc(C(C)(C)C(F)(F)F)on4)c3)c2cc1OC, CCN1C(=O)CNc2ncc(-c3ccc(-c4ncn[nH]4)nc3C)nc21
